PubChem BioAssay
Calls of active or inactive are those of the source.

Legend:
[1] = binders of probe aFSTL3 on microarray, primary screen, stem cell growth factor project, biochemical, small-molecule microarray, fluorescence 635/667 (AID 1064); conditions: higher = more signal;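 also: measures binding of the biotinylated anti-FSTL3 antibody to printed compounds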
[2] = binders from COS7 lysate, DM2A8 probe, primary screen, torsin A project, cell lysate, small-molecule microarray, fluorescence 635/667 (AID 1065); conditions: higher = more signal, COS7 lysate expressing mutant human TOR1A
[3] = binders of probe aFGF2 on microarray, primary screen, stem cell growth factor project, biochemical, small-molecule microarray, fluorescence 635/667 (AID 1067); conditions: higher = more signal;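 also: measures binding of biotinylated aFGF2 protein to printed compounds on slides; z-score merges feature fluorescence and signal-to-noise across triplicate slides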
[4] = binders of probe aFGF10 on microarray, primary screen, stem cell growth factor project, biochemical, small-molecule microarray, fluorescence 635/667 (AID 1071); conditions: higher = more signal;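 also: score merges 667 nm spot intensity and signal to noise from triplicate slides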
[5] = target: Neurogenic locus notch homolog protein 2 (Homo sapiens) (UniProt Q04721); assay: Notch2 binders on small-molecule microarrays, primary screen, biochemical, small-molecule microarray, 635 nm fluorescence, stem cell growth factors (AID 1073); conditions: Notch2 binding, higher = more signal
Chain of Neurogenic locus notch homolog protein 2 (Homo sapiens) (Q04721 whole entry, looked up, canonical isoform): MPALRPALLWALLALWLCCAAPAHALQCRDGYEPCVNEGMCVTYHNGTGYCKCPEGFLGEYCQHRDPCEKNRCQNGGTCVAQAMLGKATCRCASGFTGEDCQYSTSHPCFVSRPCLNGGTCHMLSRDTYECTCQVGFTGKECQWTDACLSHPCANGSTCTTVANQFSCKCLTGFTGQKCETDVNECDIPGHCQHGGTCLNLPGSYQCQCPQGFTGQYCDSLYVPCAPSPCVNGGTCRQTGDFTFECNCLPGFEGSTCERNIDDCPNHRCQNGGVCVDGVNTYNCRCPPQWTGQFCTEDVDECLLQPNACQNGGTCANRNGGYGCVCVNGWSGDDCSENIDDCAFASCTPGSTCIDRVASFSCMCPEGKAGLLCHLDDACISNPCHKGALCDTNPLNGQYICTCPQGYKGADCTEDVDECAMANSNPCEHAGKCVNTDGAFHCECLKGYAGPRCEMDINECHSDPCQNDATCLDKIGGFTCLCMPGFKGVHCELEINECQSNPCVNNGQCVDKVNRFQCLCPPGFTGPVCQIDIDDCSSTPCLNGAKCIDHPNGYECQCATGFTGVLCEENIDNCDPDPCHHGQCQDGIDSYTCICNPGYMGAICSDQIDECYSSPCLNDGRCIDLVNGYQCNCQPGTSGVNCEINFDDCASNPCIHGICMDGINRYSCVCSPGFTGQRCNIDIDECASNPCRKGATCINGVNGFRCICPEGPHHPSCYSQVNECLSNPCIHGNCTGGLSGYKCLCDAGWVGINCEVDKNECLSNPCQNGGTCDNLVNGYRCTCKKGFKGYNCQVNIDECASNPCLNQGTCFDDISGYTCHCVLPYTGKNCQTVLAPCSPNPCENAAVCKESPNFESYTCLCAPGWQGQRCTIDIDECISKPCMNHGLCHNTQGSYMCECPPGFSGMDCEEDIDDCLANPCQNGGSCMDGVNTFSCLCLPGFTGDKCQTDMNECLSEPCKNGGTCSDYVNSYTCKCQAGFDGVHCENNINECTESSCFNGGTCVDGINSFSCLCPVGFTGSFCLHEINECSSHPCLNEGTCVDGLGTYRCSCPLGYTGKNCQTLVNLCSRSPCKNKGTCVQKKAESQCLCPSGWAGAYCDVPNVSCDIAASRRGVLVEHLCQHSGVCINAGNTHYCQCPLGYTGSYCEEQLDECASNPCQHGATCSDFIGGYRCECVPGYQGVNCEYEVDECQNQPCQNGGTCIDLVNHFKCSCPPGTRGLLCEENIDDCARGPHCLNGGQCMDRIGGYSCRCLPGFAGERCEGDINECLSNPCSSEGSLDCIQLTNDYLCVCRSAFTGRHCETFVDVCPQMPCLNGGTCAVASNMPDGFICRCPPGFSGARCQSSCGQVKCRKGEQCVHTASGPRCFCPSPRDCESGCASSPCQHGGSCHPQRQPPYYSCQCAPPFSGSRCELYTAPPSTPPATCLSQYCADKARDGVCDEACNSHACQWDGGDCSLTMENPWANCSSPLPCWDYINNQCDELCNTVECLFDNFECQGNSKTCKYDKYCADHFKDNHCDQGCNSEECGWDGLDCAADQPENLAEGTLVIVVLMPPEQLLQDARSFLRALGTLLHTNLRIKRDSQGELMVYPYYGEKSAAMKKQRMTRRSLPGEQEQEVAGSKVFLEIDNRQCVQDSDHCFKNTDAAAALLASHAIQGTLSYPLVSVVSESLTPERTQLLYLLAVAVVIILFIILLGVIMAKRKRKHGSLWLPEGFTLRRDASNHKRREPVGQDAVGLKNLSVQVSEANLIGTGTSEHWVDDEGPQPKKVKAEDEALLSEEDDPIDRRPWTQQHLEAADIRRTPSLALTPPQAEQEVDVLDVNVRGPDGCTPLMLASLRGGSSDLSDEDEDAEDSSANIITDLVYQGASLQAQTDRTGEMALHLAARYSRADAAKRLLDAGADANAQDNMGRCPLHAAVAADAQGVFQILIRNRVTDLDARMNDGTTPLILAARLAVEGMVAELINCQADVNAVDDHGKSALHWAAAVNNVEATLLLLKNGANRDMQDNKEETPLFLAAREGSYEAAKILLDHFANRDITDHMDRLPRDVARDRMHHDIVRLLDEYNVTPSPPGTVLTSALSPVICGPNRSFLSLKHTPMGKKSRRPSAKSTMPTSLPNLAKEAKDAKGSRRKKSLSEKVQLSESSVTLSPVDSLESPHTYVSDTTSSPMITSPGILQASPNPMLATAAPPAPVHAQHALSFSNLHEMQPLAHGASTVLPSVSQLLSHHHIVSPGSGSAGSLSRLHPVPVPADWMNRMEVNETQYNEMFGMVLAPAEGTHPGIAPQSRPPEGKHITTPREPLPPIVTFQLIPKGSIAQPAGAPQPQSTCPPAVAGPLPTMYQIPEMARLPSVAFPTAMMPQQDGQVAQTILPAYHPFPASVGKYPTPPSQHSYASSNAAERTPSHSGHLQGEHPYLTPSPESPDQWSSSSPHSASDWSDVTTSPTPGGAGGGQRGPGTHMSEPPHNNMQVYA

[6] = target: Pro-neuregulin-1, membrane-bound isoform (Homo sapiens) (UniProt Q02297); assay: NRG1 binders on small-molecule microarrays, primary screen, psychiatric disease protein project, biochemical, small-molecule microarray, fluorescence 635/667 (AID 1075); conditions: NRG1 binding, 635 nm fluorescence, higher = more signal;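 also: score combines 667 nm spot fluorescence with signal to noise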
[7] = system: Neuregulin-1 EGF-like domain; assay: binders of neuregulin-1 EGF-like domain, primary screen, biochemical, small-molecule microarray, 635 nm fluorescence (AID 1081); conditions: small-molecule microarray binding, higher = more signal;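 also: binding of the protein to compounds printed on small-molecule microarray slides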
[8] = FRG1 promoter luciferase signal modulators, primary screen, FRG1 inhibition for FSHD, cell-based, C2C12 myotubes, firefly/Renilla luciferase, luminescence (AID 1084); conditions: higher = more signal, called active from +8 up or from −8 down
[9] = binders of probe aFST on microarray, primary screen, stem cell growth factor project, biochemical, small-molecule microarray, fluorescence 635/667 (AID 1086); conditions: higher = more signal;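 also: score merges 667 nm fluorescence with signal-to-noise of each printed compound spot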
[10] = binders of probe aHhip on microarray, primary screen, stem cell growth factor project, biochemical, small-molecule microarray, fluorescence 635/667 (AID 1087); conditions: higher = more signal;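 also: score merges spot fluorescence at 667nm with spot signal to noise ratio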
[11] = system: PRMT1 (protein arginine N-methyltransferase 1); assay: PRMT1 binders on small-molecule microarrays, primary screen, biochemical, small-molecule microarray, 635 nm fluorescence (AID 1088); conditions: small-molecule microarray binding, higher = more signal;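 also: binding of Prmt1 protein to compounds spotted on small-molecule microarray slides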
[12] = yeast growth modulation, basal conditions, primary screen, YJM789 clinical isolate, OD600, 24 h (AID 1089);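 also: growth of clinical yeast isolate S. cerevisiae YJM 789 seeded 1000 cells per well; test concentration not given here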; conditions: S. cerevisiae YJM789 growth, higher = more signal, called active from +8 up or from −8 down
[13] = fission yeast growth modulation, primary screen, strain 972, OD600, 24 h, no modulator (AID 1090);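 also: basal condition with compound alone and no growth modifier present; test concentration not given here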; conditions: S. pombe 972 growth, higher = more signal, called active from +8 up or from −8 down
[14] = S. cerevisiae growth modulation with rapamycin, primary screen, strain BY4716, OD600, 96 h (AID 1091); conditions: higher = more signal, called active from +8 up or from −8 down; also: test concentration not given here
[15] = target: Torsin-1A-interacting protein 2 (Homo sapiens) (UniProt Q8NFQ8); assay: LULL1 binders on small-molecule microarray, primary screen, cell lysate, human LULL1 lysate, 635/667 nm fluorescence (AID 1092); conditions: hLULL1 lysate binding, 635 nm fluorescence, higher = more signal;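 also: probe is lysate of COS7 cells overexpressing human LULL1; score merges per-feature 667 nm fluorescence with signal-to-noise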
[16] = E. coli growth modulation, two-sided OD650, primary screen, E. coli filamentation project, strain DRC41, 24 h (AID 1093); conditions: OD650, 24 h, higher = more signal, called active from +8 up or from −8 down;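 also: MC1000 strain lacking acrAB efflux and sulA so SOS filamentation is blocked; test concentration not given here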
[17] = small-molecule microarray binders of probe aLefty2, primary screen, biochemical, biotinylated probe, 635/667 nm fluorescence (AID 1094); conditions: higher = more signal;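 also: score merges spot fluorescence near 667 nm with spot signal-to-noise ratio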
[18] = system: Noggin (protein binding on small-molecule microarray); assay: Noggin binders on small-molecule microarray, primary screen, biochemical, 635/667 nm fluorescence (AID 1095); conditions: 635 nm fluorescence, higher = more signal;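 also: score merges 667 nm feature fluorescence with signal to noise over triplicate slides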
[19] = target: Neurogenic locus notch homolog protein 3 (Homo sapiens) (UniProt Q9UM47); assay: NOTCH3 binders on small-molecule microarray, primary screen, biochemical, 635/667 nm fluorescence (AID 1096); conditions: NOTCH3 binding, 635 nm fluorescence, higher = more signal
Chain of Neurogenic locus notch homolog protein 3 (Homo sapiens) (Q9UM47 whole entry, looked up): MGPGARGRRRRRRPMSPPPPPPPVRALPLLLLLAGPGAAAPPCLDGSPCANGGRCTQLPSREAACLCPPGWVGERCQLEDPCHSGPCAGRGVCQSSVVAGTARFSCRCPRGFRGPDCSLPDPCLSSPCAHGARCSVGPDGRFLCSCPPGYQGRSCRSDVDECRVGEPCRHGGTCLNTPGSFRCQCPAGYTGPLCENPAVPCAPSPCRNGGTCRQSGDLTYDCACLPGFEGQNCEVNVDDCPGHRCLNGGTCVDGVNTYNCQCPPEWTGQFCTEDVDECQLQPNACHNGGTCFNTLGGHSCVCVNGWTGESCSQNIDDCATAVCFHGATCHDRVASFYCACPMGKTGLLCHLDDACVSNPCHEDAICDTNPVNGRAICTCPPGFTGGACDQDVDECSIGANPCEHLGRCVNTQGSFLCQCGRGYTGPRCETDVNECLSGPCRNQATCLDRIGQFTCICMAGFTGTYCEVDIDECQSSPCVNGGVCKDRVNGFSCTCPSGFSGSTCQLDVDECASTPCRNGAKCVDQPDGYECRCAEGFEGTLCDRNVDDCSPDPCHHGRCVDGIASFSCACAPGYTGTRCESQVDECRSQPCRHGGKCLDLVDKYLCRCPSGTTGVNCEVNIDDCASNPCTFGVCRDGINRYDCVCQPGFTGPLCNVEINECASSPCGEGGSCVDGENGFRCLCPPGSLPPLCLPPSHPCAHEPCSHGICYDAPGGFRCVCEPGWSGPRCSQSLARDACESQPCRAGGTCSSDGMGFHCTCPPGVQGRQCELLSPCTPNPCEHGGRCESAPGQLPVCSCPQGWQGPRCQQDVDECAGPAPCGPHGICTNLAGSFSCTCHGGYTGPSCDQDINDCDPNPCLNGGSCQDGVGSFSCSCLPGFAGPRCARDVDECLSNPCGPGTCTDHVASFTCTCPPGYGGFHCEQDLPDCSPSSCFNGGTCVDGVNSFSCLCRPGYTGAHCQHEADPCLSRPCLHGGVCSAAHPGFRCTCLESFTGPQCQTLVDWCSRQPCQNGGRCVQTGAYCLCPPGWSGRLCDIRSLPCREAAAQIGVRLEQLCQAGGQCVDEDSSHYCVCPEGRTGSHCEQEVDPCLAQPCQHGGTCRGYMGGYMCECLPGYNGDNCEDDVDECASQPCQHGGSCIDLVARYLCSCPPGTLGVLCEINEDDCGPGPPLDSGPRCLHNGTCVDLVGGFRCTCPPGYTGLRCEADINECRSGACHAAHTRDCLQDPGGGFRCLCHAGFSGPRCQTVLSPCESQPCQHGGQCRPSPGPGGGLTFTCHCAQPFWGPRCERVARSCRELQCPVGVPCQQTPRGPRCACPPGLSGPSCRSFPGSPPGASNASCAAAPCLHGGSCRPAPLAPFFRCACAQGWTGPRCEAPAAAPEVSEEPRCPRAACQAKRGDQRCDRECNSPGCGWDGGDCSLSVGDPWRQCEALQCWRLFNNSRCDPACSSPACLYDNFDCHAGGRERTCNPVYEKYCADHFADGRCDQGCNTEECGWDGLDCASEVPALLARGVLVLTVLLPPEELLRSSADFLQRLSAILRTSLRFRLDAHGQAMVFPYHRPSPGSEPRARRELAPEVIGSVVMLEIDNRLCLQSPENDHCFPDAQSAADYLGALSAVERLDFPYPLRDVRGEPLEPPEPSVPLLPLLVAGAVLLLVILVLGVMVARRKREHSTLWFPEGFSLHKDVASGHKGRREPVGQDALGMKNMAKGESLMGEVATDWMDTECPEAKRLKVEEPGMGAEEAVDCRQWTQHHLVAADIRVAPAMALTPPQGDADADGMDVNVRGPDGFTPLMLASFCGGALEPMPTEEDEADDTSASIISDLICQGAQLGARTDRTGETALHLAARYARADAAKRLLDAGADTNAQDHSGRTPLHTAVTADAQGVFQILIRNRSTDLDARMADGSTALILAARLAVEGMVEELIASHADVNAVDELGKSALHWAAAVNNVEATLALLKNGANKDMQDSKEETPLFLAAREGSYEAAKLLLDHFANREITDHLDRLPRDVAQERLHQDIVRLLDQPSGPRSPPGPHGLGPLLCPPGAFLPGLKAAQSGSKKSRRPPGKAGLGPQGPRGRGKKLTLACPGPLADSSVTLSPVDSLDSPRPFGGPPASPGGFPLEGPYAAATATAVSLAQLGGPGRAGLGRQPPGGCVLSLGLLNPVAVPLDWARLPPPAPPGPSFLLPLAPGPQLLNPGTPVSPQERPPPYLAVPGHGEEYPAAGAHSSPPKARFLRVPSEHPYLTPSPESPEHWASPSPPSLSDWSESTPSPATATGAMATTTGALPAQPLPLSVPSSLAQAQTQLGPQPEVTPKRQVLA

[20] = small-molecule microarray binders of probe aEGFR, primary screen, biochemical, biotinylated probe, 635/667 nm fluorescence (AID 1097); conditions: higher = more signal;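 also: probe is a biotinylated anti-EGFR antibody binding compounds printed on slides; score combines fluorescence near 667 nm and signal to noise of each spot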

Row | SMILES | composite z-score [1] | composite z-score [2] | composite z-score [3] | composite z-score [4] | composite z-score [5] | composite z-score [6] | composite z-score [7] | z-score [8] | composite z-score [9] | composite z-score [10] | composite z-score [11] | z-score [12] | z-score [13] | z-score [14] | composite z-score [15] | z-score [16] | composite z-score [17] | composite z-score [18] | composite z-score [19] | composite z-score [20]
1 | COc1ccc(C(=O)Nc2cccc(CN3C(=O)[C@]4(O[C@H](CCn5cc(CCO)nn5)[C@@H]([Si](C)(C)c5ccc(OC)cc5)[C@@H]4C)c4ccccc43)c2)cc1 | 0.287 | -0.161 | -0.116 | -0.13 | 0.91 | 0.654 | 1.04 | -2.91 (inactive) | 0.372 | -0.137 | 1.06 | 0.901 (inactive) | -14.9 (active) | 1.15 (inactive) | 1.2 | 0.506 (inactive) | 0.143 | 0.367 | 0.556 | 0.0848
2 | CCOC(=O)C[C@H]1[C@H](OC(=O)c2ccc(C(=O)c3ccccc3)cc2)[C@@H](NC(=O)c2ccccc2)c2cc(OCCCO)ccc2N1C(=O)c1ccccc1 | -0.481 | 0.0554 | -0.0376 | 0.683 | 0.783 | 0.636 | 0.935 | -1.48 (inactive) | 0.204 | 0.0053 | 0.844 | -0.178 (inactive) | 0.801 (inactive) | -0.536 (inactive) | 1.72 | -0.448 (inactive) | -0.0154 | 0.508 | 1.01 | 0.121
3 | CC1CC/C=C\[C@H]2OC34C=CCN(Cc5ccccc5)C(=O)[C@H]3N(C(C)CO)C(=O)[C@@H]4C2C(=O)O1 (stereo not given in full) | -0.504 | -0.33 | -0.138 | 0.0852 | -0.257 | -0.771 | 1.44 | 0.251 (inactive) | -0.021 | -0.0672 | -0.938 | -0.875 (inactive) | -1.48 (inactive) | -0.577 (inactive) | 0.44 | 0.524 (inactive) | -0.092 | 0.392 | 0.158 | -0.0916
4 | CCCCCCc1nc(-c2ccc(-c3ccc(Cl)c(Cl)c3)o2)cc2c1[Si](C(C)C)(C(C)C)O[C@H]2c1ccccc1 | 0.0771 | -0.543 | -0.116 | -0.379 | -0.797 | 0.501 | -0.412 | 0.213 (inactive) | -0.265 | 0.0505 | 0.287 | -0.124 (inactive) | -0.45 (inactive) | -1.35 (inactive) | 0.424 | 0.488 (inactive) | -0.196 | 0.0792 | -0.34 | -0.249
5 | O=C1OCCC=C[C@H]2OC34C=CCN(c5ccc(Cl)cc5)C(=O)[C@H]3N(CCCO)C(=O)[C@@H]4C12 (stereo not given in full) | 0.189 | -0.771 | -0.104 | -0.144 | -0.678 | -0.602 | -0.366 | 0.923 (inactive) | -0.155 | -0.236 | -0.827 | -0.0304 (inactive) | -1.36 (inactive) | 0.0341 (inactive) | -1.28 | 1.31 (inactive) | 0.0058 | -0.469 | -0.792 | -0.116
6 | OCCCC1=CC(C2CC2)N(Cc2cccc(OC(F)(F)F)c2)CC1 (stereo not given) | -0.367 | 0.406 | -0.208 | -0.771 | -0.464 | -0.106 | 0.677 | 0.606 (inactive) | -0.658 | -0.0373 | 0.352 | -2.88 (inactive) | -2.33 (inactive) | -1.72 (inactive) | 0.25 | -0.454 (inactive) | -0.264 | -0.177 | -0.477 | -0.157
